IDH1 R132H inh – qHTS for Inhibitors of mutant isocitrate dehydrogenase 1 (IDH1): qHTS | AID 602179, 2012 | hit rate 0.093% among 390,000 | IDH1-R132H enzyme, NADPH consumption, diaphorase/resazurin fluorescence | Potency, µM (highest dose often 76.6 µM), for the others: top-dose activity change, negative = inhibition, actives largely listed as inhibitors | Isocitrate dehydrogenase [NADP] cytoplasmic (Homo sapiens), O75874; note: % is set by controls: 0 for no effect and ±100 for the full control effect; nearly all actives have a fitted effect of over 65% in size
Target sequence (O75874 whole entry R132H, stated change not applied): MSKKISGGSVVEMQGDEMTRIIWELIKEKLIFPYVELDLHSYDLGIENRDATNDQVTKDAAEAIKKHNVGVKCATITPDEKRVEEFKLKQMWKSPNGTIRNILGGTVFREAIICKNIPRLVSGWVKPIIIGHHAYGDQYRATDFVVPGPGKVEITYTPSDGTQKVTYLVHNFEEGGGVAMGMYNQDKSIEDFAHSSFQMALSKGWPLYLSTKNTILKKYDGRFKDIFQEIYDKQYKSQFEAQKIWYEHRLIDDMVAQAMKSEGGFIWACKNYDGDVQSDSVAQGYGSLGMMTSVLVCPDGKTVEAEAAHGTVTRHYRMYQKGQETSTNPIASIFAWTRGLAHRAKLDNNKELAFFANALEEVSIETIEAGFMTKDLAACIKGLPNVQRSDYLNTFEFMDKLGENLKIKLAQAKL
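IDH1-R132H (0.5 ug/mL) preincubated 30 min with compound, then NADPH (0.016 mM) and alpha-KG (2 mM) added; 80 min at RT, pH 7.5. Remaining NADPH coupled via diaphorase/resazurin to fluorescence (540/590 nm); concentration-response curves normalized to no-enzyme control.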
HEK293 tox – qHTS of GLP-1 Receptor Inverse Agonists: Cytotox Screen. HEK293 cAMP-luciferase reporter cells, luminescence, 24 h. Potency, µM (doses to about 38.3 µM), for the others: at the highest dose activity change, negative = inhibition, hits mostly inhibitors. hit rate 0.13% among 410,000;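 note: loss of luciferase light is scored as toxicity; % is set by controls: 0 for no effect and ±100 for the full control effect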
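To flag toxic compounds, the library was rerun on cells for 24 hr at 37 deg C and 5% CO2. Viability-linked luminescence was captured 12 min after adding luciferase detection reagent.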
GLP1R ag – qHTS of GLP-1 Receptor Agonists; Glucagon-like peptide 1 receptor (Homo sapiens), P43220; HEK293 GLP-1R CRE-luciferase, luminescence, 4-6 h; cells express a hypersensitive GLP-1R form; Potency, µM (top dose mostly 45.6 µM), without a hit: at the highest dose activation, actives largely listed as activators; hit rate 0.007% among 380,000; AID 624172, 2012; note: % of control where 0% means no effect
rTrxR1 inhibitor – qHTS Assay for Inhibitors of Mammalian Selenoprotein Thioredoxin Reductase 1 (TrxR1): qHTS. recombinant rTrxR1, NADPH fluorescence consumption, selenite substrate. Potency, µM (doses to about 114 µM), inactives show at the highest dose activity change, negative = inhibition, actives largely listed as inhibitors. Thioredoxin reductase 1, cytoplasmic (Rattus norvegicus), O89049. AID 588453, 2011. hit rate 1% among 390,000; note: % is set by controls: 0 for no effect and ±100 for the full control effect; nearly all actives have a fitted effect of over 65% in size
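Rat TrxR1 (90 nM in the dispensed reagent) was pre-reduced with 400 uM NADPH for 5 min at room temperature, then incubated with compound for 15 min. After 400 uM selenite was added, NADPH fluorescence (Ex 340/Em 450 nm) was followed for 8 min.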
GLP1R inv ag – qHTS of GLP-1 Receptor Inverse Agonists (Inhibition Mode); hit rate 1.6% among 410,000; Glucagon-like peptide 1 receptor (Homo sapiens), P43220; HEK293 GLP-1R CRE-luciferase, luminescence, 24 h; GLP-1R form is constitutively active; Potency, µM (doses to about 38.3 µM), for inactives: at the top dose activity change, negative = inhibition, actives largely listed as inhibitors; AID 624417, 2012; note: % is set by controls: 0 for no effect and ±100 for the full control effect; nearly all actives have a fitted effect of over 55% in size
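Inverse agonists were sought by their lowering of basal cAMP reporter luciferase output in HEK293 cells stably carrying constitutively active human GLP-1R, after 24 h compound treatment.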
TrxR1 substrate – qHTS Assay for Substrates of Mammalian Selenoprotein Thioredoxin Reductase 1 (TrxR1): qHTS; Potency, µM (titrated, usually from 114 µM), for the others: top-dose activity change, negative = substrate turnover; purified TrxR1 substrate turnover, NADPH consumption readout; AID 588456, 2011; hit rate 0.01% among 390,000; note: % is set by controls: 0 for no effect and ±100 for the full control effect; nearly all actives have a fitted effect of over 50% in size
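Rat TrxR1, dispensed at 90 nM, was prereduced with 400 uM NADPH (final) for 5 min at ~22 deg C, then incubated with compound 15 min before 400 uM selenite. A first-read NADPH fluorescence drop versus no-compound background flagged substrates.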
Numbers without * were called inactive; i = inactive; ? = inconclusive; / = no result shown; ! = not active in a repeat; [ ] = remark or other dose. Compounds with a hit are over-represented: about 2.7% of the library has one in this group of screens. Calls come from the whole dose curve; as a rule, active = well fitted curve in the direction sought with a large enough effect; inconclusive = small, poorly fitted or top-dose-only effect, or another doubt; inactive = no such curve, though single readings can be large; an effect the other way counts as inactive or inconclusive. Potency is the fitted concentration of half-maximal effect.

SMILES	IDH1 R132H inh	HEK293 tox	GLP1R ag	rTrxR1 inhibitor	GLP1R inv ag	TrxR1 substrate
O=C1NC(=S)S/C1=C/c1ccc(N2CCOCC2)o1	?	?	-5%	13µM*	8%	-15%
Cc1ccc2cc(C3CC(c4ccco4)=NN3S(C)(=O)=O)c(Cl)nc2c1 (stereo unspecified)	-4%	0%	13%	79µM*	25%	-4%
O=S(=O)(NCC(c1ccco1)S(=O)(=O)c1cccs1)c1ccc(F)c(C(F)(F)F)c1 (stereo unspecified)	-1%	-4%	/	0.45µM*	?	-3%[57.1 µM]
C/C(CC(=O)Nc1ccc(Cl)c(Cl)c1)=N\NC(N)=S	6%	?	-6%	?	11µM*	-12%
O/N=C1\CCC\C1=C/c1ccco1	4%	1%	15%	?	4%	4%
CC(C)n1c(NCc2cc(Cl)ccc2O)nc2ccccc21	-1%	13%	16%	11%[57.1 µM]	10µM*	3%[57.1 µM]
CC(C)c1ccc(Nc2c(-c3ccccn3)nc3ccccn23)cc1	?	-16%	/	10%	?	2%[2.29 µM]
COc1ccccc1CCNC(=O)CCCn1c(=O)c2cccn2c2cccnc21	/	5%	/	-3%	13%	7%
CCOC(=O)c1c(C)[nH]c(CCC(=O)Nc2ccccc2C(=O)OC)c1C	-14%	0%	/	-2%[57.1 µM]	8%	-2%[57.1 µM]
COc1ccc(COc2cc(-c3cccc(OC)c3)nc3ccc(NC(=O)c4cccnc4)cc23)cc1	5%	-20%	12%	5%	2.8µM*	2%
O=c1c2sc3ccccc3c2n(Cc2ccc(F)cc2)c(=O)n1Cc1ccco1	1%	3%	-1%	-9%	5%	-3%
Cc1ccc(C)c(NC(=O)Cn2cc(S(=O)(=O)N3CCCC3)c(S(=O)(=O)N3CCCC3)c2)c1	3%	0%	/	14%	10%	1%
C(=C\n1nnc2ccccc21)/c1ccc[nH]1	14%	-27%	-1%	13µM*	10%	2%
Cc1ccc(-n2c(SCC(=O)NCC3CCCO3)nnc2-c2ccoc2C)cc1 (stereo unspecified)	5%	-7%	0%	9%	-29%	8%
CCN(CC)c1ccc(NC(=O)CCS(=O)(=O)c2cccc3nsnc23)c(C)c1	7%	8%[7.66 µM]	0%	79µM*!	-24%[7.66 µM]	-4%
CCCCNc1ncnc2oc(-c3ccco3)c(-c3ccco3)c12	/	/	/	?	/	18%
CC(=O)N1CCCC(C(=O)c2ccc3c4c(cccc24)CC3)C1 (stereo unspecified)	-1%	3%	5%	8%	18%	24%
O=C(NNc1cc(Cl)cc(Cl)c1)C1CCC1	4%	-19%	9%	8%[57.1 µM]	5.6µM*	4%[57.1 µM]
C/C(=N\NC(=O)COc1cccc(C)c1)c1ccc2ccccc2c1O	0%	1%	0%	21%	1.1µM*	10%
Nc1nc2[nH]c(=S)[nH]c2c(=O)[nH]1	/	/	/	-21%	/	3%
COC(=O)c1ccc(Cl)cc1NC(=O)N1CC=C(c2c[nH]c3ccccc23)CC1	2%	34%	/	7%	-6%	7%
COc1cc2[nH]c(=O)n(CCCC(=O)N3CC=C(c4ccccc4)CC3)c(=O)c2cc1OC	7%	0%	4%	24%[57.1 µM]	17%	18%[57.1 µM]
CCn1c(=O)c(C(=O)CN(C)Cc2cccc(OC)c2OC)c(N)n(Cc2ccccc2)c1=O	-1%	-19%	-18%	10%[57.1 µM]	?	-5%
c1cc2c(cc1C1CCCN1)OCCCO2 (stereo unspecified)	2%	-8%	-3%	45µM*	4%	4%
C1=Cc2ccccc2/C1=C(\Cc1ccncc1)Oc1ccncc1	/	/	/	-4%	/	-5%
SMILES	IDH1 R132H inh	HEK293 tox	GLP1R ag	rTrxR1 inhibitor	GLP1R inv ag	TrxR1 substrate
Cc1ccc(S(=O)(=O)Nc2nc3ccccc3nc2NCc2ccco2)cc1	2%	-7%	5%	8.9µM*	0%	18%
O=C(/C=C/c1ccco1)Nc1ccc(CN2CCOCC2)cc1	0%	0%	-3%	-26%	13%	-11%
Cc1ccc(N2CCn3c2nc2c3c(=O)n(CCCc3ccccc3)c(=O)n2C)cc1	0%	23%	/	5%	1%	-9%
CC(C)C(NCC(=O)Nc1ccccc1C(=O)NC1CC1)c1ccccc1 (stereo unspecified)	-6%	-19%	9%	6%[2.29 µM]	10µM*	6%[57.1 µM]
CC(=O)NS(=O)(=O)c1ccc(NC(=O)/C=C/c2ccc(C)o2)cc1	-5%	0%	-2%	16µM*	7%	5%[57.1 µM]
CC(C)C1NC2(C(=O)c3ccccc3C2=O)C2C(=O)N(c3ccc(F)cc3)C(=O)C12 (stereo unspecified)	3%	1%	-11%	45µM*	-6%	5%
C=CCC[C@@H](Cc1ccc(F)cc1)C(=O)OC[C@H](Cc1c[nH]c2ccccc12)NC(=O)[C@H](CC=C)CC(=O)N(CCO)Cc1ccccc1	4%	?	-1%	28%	10µM*	-2%
O=c1[nH]c(=O)n([C@H]2C[C@@H](O)[C@@H](CO)O2)cc1C=CBr	/	/	/	-6%[57.1 µM]	/	-2%[57.1 µM]
Cc1ccc(NC(=O)Cn2c(=O)oc3cc(S(=O)(=O)NCc4ccccc4)ccc32)cc1	-13%	0%	/	6%	?	-3%
C=C[C@@H]1c2ccccc2N(S(=O)(=O)c2ccc(C)cc2)[C@H](c2ccccc2)C1(C#N)C#N	-4%	-9%	-1%	21%	3.5µM*	5%
CCCOC(=O)c1ccc(NC(=O)C2C3C=CC(O3)C2C(=O)O)cc1 (stereo unspecified)	-3%	0%	-3%	40µM*	11%	1%
Clc1ccc2c(N/N=C/c3cccc(Br)c3)ccnc2c1	-1%	?	-3%	-5%	13µM*	0%
O=C(NCCOCCn1c(=O)oc2ccccc21)Nc1cccc(Cl)c1	10%	-7%	/	24%	?	-3%
COc1ccc(-n2c(-c3ccc(C(C)(C)C)cc3)n[nH]c2=S)c(OC)c1	-23%	-1%	14%	/	18%	/
Cc1nc2ccccc2c(=O)n1/N=C/c1ccc(O)cc1O	0%	0%	-9%	9%	46%	-10%
O=C(/C=C/Sc1ccccc1)c1ccccc1	3%	?	-2%	11µM*	22%	8%
COc1ccc([C@@H]2CC(=O)c3c(O)cc(O)cc3O2)cc1O	10%	-5%	-2%	11%	8%	3%
O=C(NCc1ccccc1)C(c1ccccc1)n1c(-c2ccccn2)nc2ccccc21 (stereo unspecified)	/	-2%	/	/	7.9µM*	/
O=C(O)c1cc(-c2ccco2)nc2ccccc12	12%	-10%	-2%	?	2%	134%[57.1 µM]

Screening data (PubChem)
